From PubChem BioAssay
This is a sample that favours compounds with a hit; in the whole collection about 2.4% have one here.
D2 antag: antagonizes the human D2 dopamine receptor; P14416; AID 485344; HEK293 TREx D2 cells, calcium flux, dopamine EC80; 340,000 compounds, 2% hits; inhibition, % at 10 µM; in the data active means inhibition above about 30%; inactive means below that, where a call was filed
Target sequence (P14416 whole entry, looked up): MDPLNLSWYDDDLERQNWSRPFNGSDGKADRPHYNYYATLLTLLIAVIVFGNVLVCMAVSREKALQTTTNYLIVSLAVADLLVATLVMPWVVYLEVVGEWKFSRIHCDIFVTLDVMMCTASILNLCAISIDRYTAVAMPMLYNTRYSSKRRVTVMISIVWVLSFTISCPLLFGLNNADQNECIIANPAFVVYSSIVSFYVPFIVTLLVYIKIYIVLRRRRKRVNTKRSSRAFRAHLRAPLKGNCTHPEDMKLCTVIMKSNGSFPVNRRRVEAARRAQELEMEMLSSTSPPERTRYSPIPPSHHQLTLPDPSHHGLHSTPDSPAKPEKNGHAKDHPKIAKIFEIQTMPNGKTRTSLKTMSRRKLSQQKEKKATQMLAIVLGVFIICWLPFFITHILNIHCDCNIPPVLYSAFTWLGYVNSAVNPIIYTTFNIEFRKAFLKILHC
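Tetracycline-induced HEK293 T-REx cells expressing D2 force-coupled to calcium signalling were dye-loaded, exposed to compound for 180 s, then challenged with an EC80 of dopamine; calcium flux was followed kinetically for a further 180 s.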
D2 PAM-1: human D2 receptor positive allosteric modulation | P14416 | DiscoveRx D2 beta-arrestin cells, luminescence, 90 min; 100% = 57 uM dopamine signal | potentiation, % (concentration not given with the values) | 360,000 compounds, 0.23% hits; in the data active means potentiation above about 50%; inconclusive means mostly about 30% to 49%
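D2 cells co-treated with compound plus 50 nM dopamine (EC20) for 90 min at 37 deg C to detect potentiation. Beta-arrestin recruitment was read as enzyme-fragment luminescence after 1 h at ambient temperature. Full response was set by 57 uM dopamine.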
D2 PAM-2: D2 dopamine receptor (human) potentiation; AID 485347; HEK293 T-REx D2, calcium flux, EC20 dopamine potentiation; P14416; potentiation, % at 10 µM; 340,000 compounds, 0.34% hits;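 active means potentiation over 3 SD above the plate norm, cut at about 30% in these data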
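Cells plated with tetracycline inducer and held overnight at 30 C; calcium dye loaded 30–90 min at room temperature; baseline taken, compound added and read 180 s; EC20 dopamine then added and read 180 s.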
D2 ag-1: activates the human D2 dopamine receptor. DiscoveRx PathHunter D2 beta-arrestin, luminescence, 90 min; 100% = 57 uM dopamine signal. activation, % (concentration not given with the values). 360,000 compounds, 0.084% hits. AID 624465; in the data active means activation above about 40%; inconclusive means between about 15% and that limit
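DiscoveRx PathHunter D2 beta-arrestin cells (2,100/well) attached overnight, then compound-stimulated 90 min at 37 C in HBSS/10 mM HEPES/0.1% Tween-20 buffer; beta-galactosidase complementation read by luminescence after 1 h at ambient temperature. Dopamine 57 uM final (EC100) as control.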
D2 ag-2: D2 dopamine receptor (human) agonism; activation, % at 2 µM; HEK293 T-REx D2 cells, calcium flux agonist mode; 340,000 compounds, 0.53% hits; P14416;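 active means activation over 3 SD above normal in the single-dose calcium agonist read, cut at about 30% in these data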
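In this primary screen, compounds producing a positive calcium signal within 180 s of addition to tetracycline-induced, force-coupled HEK293 Trex D2 cells are flagged; cells are dye-loaded with a no-wash calcium kit beforehand.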
A number is an active result; - = inactive; ? = inconclusive; . = not tested or not shown.

SMILES | D2 antag | D2 PAM-1 | D2 PAM-2 | D2 ag-1 | D2 ag-2
O=[N+]([O-])c1ccc(NN=Cc2ccccc2O)nc1 | . | - | . | - | .
COc1ccc(-n2nc([N+](=O)[O-])c(=NCCC3=CCCCC3)n2O)cc1 | - | 74 | - | 51 | -
O=S(=O)(c1ccc(Cl)cc1)N1CCCC(c2nc(-c3ccc(F)cc3)no2)C1 (configuration not stated) | 51 | - | - | - | -
CC(C)(C)c1cc(C(=O)NNC(=O)Nc2cccc(Cl)c2)n(Cc2ccccc2)n1 | 49.7 | - | - | - | -
O=C(c1ccc(Cl)cc1)C1CCN(Cc2ccccc2)CC1 | 81.2 | - | - | - | -
Cc1ccc(/C=C/C(=O)c2cc(Br)ccc2OC(=O)c2ccco2)cc1 | 35 | - | - | - | -
Cc1ccc(N(CC(=O)Nc2ccc(C)c(Cl)c2)S(=O)(=O)c2cccs2)cc1 | . | . | - | . | -
CCN(CC)S(=O)(=O)c1cc(C(=O)OCC(=O)NC2CCCc3ccccc32)ccc1C (configuration not stated) | 37 | - | - | - | -
C=Cc1ccc(Cn2c(C(=O)O)c(CNCc3ccccc3)c3ccc(C)cc32)cc1 | . | . | - | . | -
Cc1nc(SCC(=O)NCc2ccco2)c2c3c(sc2n1)CCCC3 | 36.3 | - | - | - | -
O=C(CS(=O)c1ccc(C(F)(F)F)cc1[N+](=O)[O-])Oc1ccccc1 (configuration not stated) | - | - | 33 | - | -
COc1ccccc1/C=N/NC(=O)c1ccc(Br)cc1 | 71.6 | - | - | - | -
COc1ccccc1C1SCCN1S(=O)(=O)c1cccc(C(F)(F)F)c1 (configuration not stated) | 47 | - | - | - | -
Nc1nc2c(s1)CCCCCCCCCC2 | - | - | - | - | -
O=C(NCCCN1CCC(Cc2ccccc2)CC1)c1ccc2nc(N3CCOCC3)sc2c1 | 48 | - | - | - | -
Cc1nc2sc(C(c3ccco3)N3CCN(c4ccccc4)CC3)c(O)n2n1 (configuration not stated) | - | - | - | - | -
Cc1ccc(NS(=O)(=O)c2ccc(C)c(NC(=O)COc3ccccc3)c2)c(C)c1 | 66.6 | - | - | - | -
COc1ccc(C(=O)CSc2nc3cccnc3n2C)cc1 | - | - | - | - | -
O=C(Cn1c(=O)n(Cc2ccccc2)c(=O)c2sc3ccccc3c21)Nc1ccc(F)cc1 | . | . | - | . | -
CN(C(=O)CSc1nnc(-c2ccc([N+](=O)[O-])cc2)o1)c1ccccc1 | . | . | - | . | -
COc1ccc(CN2CCSCC2)c(OC)c1C | - | - | - | - | -
Cc1ccsc1C(=O)C1CCCN(Cc2cc(F)ccc2-n2cccn2)C1 (configuration not stated) | 34.0 | - | - | - | -
COCc1cc(=O)n2[nH]c(SCc3ccccc3)nc2n1 | - | - | - | - | -
COC(=O)COc1ccc2oc(-c3ccc(OC)cc3)cc(=O)c2c1 | . | . | - | . | -
COc1cc(NC(=O)c2ccc(-c3nc(CSc4ccccc4)c(C)o3)cc2)cc(OC)c1 | . | . | - | . | -
SMILES | D2 antag | D2 PAM-1 | D2 PAM-2 | D2 ag-1 | D2 ag-2
NNC(=O)c1ccc(COCC(F)(F)F)cc1 | 53 | - | - | - | -
O=C(OC(c1ccccc1)c1nccc2ccccc12)c1cc([N+](=O)[O-])cc([N+](=O)[O-])c1 (configuration not stated) | - | 81.2 | - | ? | -
Cc1cccc(NC(=O)CN(C)S(=O)(=O)c2ccc3c(c2)CCC(=O)N3)c1C | . | . | - | . | -
Cc1ccccc1OCCSc1nc2ccc(NC(=O)c3cccs3)cc2s1 | . | . | - | . | -
Cc1ccc(C(=O)NC2CC3CCCC(C2)N3Cc2ccccc2)cc1 (configuration not stated) | - | - | - | - | -
Oc1nc(Nc2ccc(F)cc2)sc1/C=C1\C=Nc2ccccc21 | - | - | - | - | -
COc1ccc(CC(=O)NCC2COc3ccccc3O2)cc1 (configuration not stated) | - | - | - | - | -
O=c1c2ccccc2nc(-c2ccc([N+](=O)[O-])cc2)n1O | - | - | 31 | - | -
Cc1ccccc1N(C(=O)c1ccccn1)C(C(=O)NCc1ccccc1)c1cccnc1 (configuration not stated) | . | - | 36 | - | .
CCCCCCc1cc2cc(S(=O)(=O)c3ccc(Cl)cc3)c(=O)oc2cc1O | . | - | - | - | .
CCOc1ccccc1N(C)C(=O)Cn1cnc2sc(C)c(S(=O)(=O)N3CCC(C)CC3)c2c1=O | . | . | . | . | -
